Records with an inconclusive call do not appear. A number with no mark means an inactive call. Active and inactive are the calls of the source. Calls follow the shape of the dose curve; as a rule, active = well fitted inhibition curve with a large enough effect; inconclusive = small, poorly fitted or top-dose-only effect; inactive = no such curve, though single readings can be large or run the other way.
assay: BET inhibitor-based combinations targeting novel dependencies in MECOM-rearranged (r) AML: MV-4-11 cell line (AID 2202233); details: MV-4-11 AML viability, CellTiter-Glo luminescence, 48 h; series mostly up to 46 µM; also: nearly all actives have a fitted effect of over 45% in size;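 as to viability, % of control: plate controls were DMSO for no effect and blank wells for full effect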
Outline: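 First, 500 cells per well were seeded; next, drugs were pinned as 11-point doses; then plates sat 48 hr in the incubator; finally CellTiter-Glo was added and luminescence read, with AUC and Z-AUC computed.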
Potency is read from the fitted curve at half-maximal effect.

SMILES	Potency	viability, % of control
COC1CC(C(=O)c2ccc3c(N)ncc(-c4ccc(-c5cnn(C)c5)cc4)c3n2)C1 (stereo not drawn)	2.95 µM (active)	–
CCC(C)CNCC(=O)N1CCc2sccc2C1c1cccc(C)n1 (stereo not drawn)	inactive	–
COc1ccc2c(c1OC)C(=O)OC2[C@H]1c2c(cc3c(c2OC)OCO3)CCN1C (stereo partly drawn)	18.6 µM (active)	–
C[C@H]1CNCCCN1S(=O)(=O)c1cccc2cncc(F)c12	inactive	–
CCCC[C@@H](C=O)NC(=O)[C@H](CC(C)C)NC(=O)OCc1ccccc1	18.6 µM (active)	–
Cc1ccc(NC(=O)NCc2ccc3c(c2)CN(C2CCC(=O)NC2=O)C3=O)cc1Cl (stereo not drawn)	0.0026 µM (active)	–
C[C@@H]1CC(=O)Nc2cccc(-c3ccc4c(c3)c(-c3cnn(C)c3)nn4C)c2N1	5.25 µM (active)	–
O=C(O)CNC(=O)c1ncc(-c2cccc(Cl)c2)cc1O	inactive	–
CCC(=O)O[C@]1(C(=O)CO)CC[C@H]2[C@@H]3CCC4=CC(=O)CC[C@]4(C)[C@H]3CC[C@@]21C	inactive	–
CN1CCN(C(=O)[C@H]2[C@@H](C(=O)O)[C@H]3CC[C@@H]2O3)CC1	–	111% [at 8.46 µM]
Cn1cc(/C=C/C(=O)c2cccc(F)c2)cc1/C=C/C(=O)NO	4.68 µM (active)	–
Cc1c(F)cccc1NC(=O)Nc1ccc(Cl)c(S(=O)(=O)[C@H]2CCCNC2)c1O	inactive	–
Cc1ccc(C(=O)N(CCCN)[C@@H](c2nc3cc(Cl)ccc3c(=O)n2Cc2ccccc2)C(C)C)cc1	0.0417 µM (active)	–
C[C@]12CCC3=C4CCC(=O)C=C4CC[C@H]3[C@@H]1CC[C@@]2(O)CC#N	inactive	–
c1ccc2[nH]c(-c3cscn3)nc2c1	inactive	–
C[C@H](NC(=O)c1c(N)nn2cccnc12)c1cc2cccc(C#Cc3cnn(C)c3)c2c(=O)n1-c1ccccc1	8.11 µM (active)	–
Cc1c(C(=O)Nc2ccc(Oc3ccnc4[nH]cc(-c5ccccc5)c34)c(F)c2)c(=O)n(-c2ccc(F)cc2)n1C	0.0742 µM (active)	–
CN(C)C[C@@H]1CCn2cc(c3ccccc32)C2=C(C(=O)NC2=O)c2cn(c3ccccc23)CCO1	0.417 µM (active)	–
CCNCCc1ccc(CN(CC)c2cc(OC)ccc2[C@@H]2CCc3cc(O)ccc3C2)cc1	5.9 µM (active)	–
C[C@@]12O[C@@H](C[C@]1(O)CO)n1c3ccccc3c3c4c(c5c6ccccc6n2c5c31)CNC4=O	0.0118 µM (active)	–
COc1cc2c(NC3CCN(C)CC3)nc(N3CCCN(C)CC3)nc2cc1OCCCN(C)C	inactive	–
CC#CC(=O)N1CC[C@@H](n2c(=O)n(-c3ccc(Oc4ccccc4)cc3)c3c(N)ncnc32)C1	10.5 µM (active)	–
COC(=O)[C@@H]1CC2=CC(=O)CC[C@]2(C)[C@@]23O[C@@H]2C[C@@]2(C)[C@@H](CC[C@@]24CCC(=O)O4)[C@H]13	inactive	–

Source: PubChem BioAssay (NCATS)
